# Assay results reported in PubChem BioAssay (NCI).
# This is part of a sample that, as a whole, favours compounds with a hit. Of some 83,000 tested, about 20% had one in any assay.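 Percent growth is the endpoint: 0 to 100 indicates growth inhibition (40 means 60% inhibition), 0 means no net growth, and negative values indicate cell death.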 Unmarked numbers belong to inactive results. Activity calls are given as the source filed them. The calls were made as follows: active = growth percent below 10; inactive = the rest.
# System: SNB-19 CNS
# Test: NCI-60 one-dose screen, 48 h (100 = growth as untreated, 0 = no growth, -100 = all killed)
# Conditions: 10 µM unless noted
row,Compound,growth [%]
1,O=C(c1ccc(Br)cc1)C(Br)C(c1ccc(Cl)cc1)C(c1ccccc1)[N+](=O)[O-] (centres undefined),93.9
2,CN1CCOCCN(C)Cc2ccc3ccc(cc3c2)CN(C)CCOCCN(C)Cc2ccc3ccc(cc3c2)C1,86.5
3,COc1ccc(CN2C(=O)OC(C)(COC(C)=O)C2=O)cc1 (centres undefined),102
4,CN(C)c1ccc(/C=N\NC(=O)c2ccc3nc(-c4ccc(Cl)cc4)[nH]c3c2)cc1,60.4
5,COCCn1cc(-c2csc(-c3c[nH]c4ccc(F)cc34)n2)c2cccnc21,58.1
6,C/C(Cc1ccc(Cl)cc1)=C(\c1ccc(OCCN2CCCCCC2)cc1)c1ccc(OC(=O)c2ccccc2)cc1,50.3

# System: U251 CNS
# Test: as above
# Conditions: 10 µM unless noted
row,Compound,growth
1,COCCn1cc(-c2csc(-c3c[nH]c4ccccc34)n2)c2cccnc21,35.5%
2,CCN(CC)c1ccc(-c2cc(-c3cc(OC)c(OC)c(OC)c3)nc(N3CCC(O)CC3)c2C#N)cc1,-32.5% (active)
3,CN1C(=O)/C(=C/c2ccc(C(=O)Nc3ncc(Cc4cccc(C(F)(F)F)c4)s3)cc2)SC1=S,67.8%
4,Nc1ncnc2c1N=C(c1ccc(Cl)cc1)CC(c1cccc(Nc3ccnc4cc(Cl)ccc34)c1)N2 (centres undefined),50%
5,COCCn1cc(-c2nc(-c3cc4cccnc4n3C)cs2)c2ccccc21,33.3%
6,COC(=O)[C@]1(C)CCC[C@]2(C)[C@H]3C[C@@H]4[C@H]5[C@@H]6CC/C(=N\OCC/C(N)=N/O)[C@H]5[C@@]3(CC[C@H]21)CC4(C(C)C)O6,68.4%
7,Cc1cccc(-c2nc(C(C)C)sc2-c2ccnc(NCCCNS(=O)(=O)c3ccc(Cl)cc3)c2)c1,73%
8,O=C(/C=C/C12c3ccccc3C(c3ccccc31)C1C(=O)NC(=O)C12)c1ccc(Cl)cc1Cl (centres undefined),7.87% (active)
9,CC(C)(C)CC(C)(C)Nc1c(-c2c(O)c3ccccc3oc2=O)nc2sc3ccccc3n12,25.5%
10,CN(C)CCC(CCN(C)C)(C(=O)O)c1ccccc1,102%
11,Cn1c(=O)[nH]c(=O)c2nc3c(nc21)-c1ccccc1C3=O,106%
12,C=C(c1ccc(C(=O)O)c(F)c1)c1cc2c(cc1C)C(C)(C)CCC2(C)C,75.4%
13,C=C1C(=O)O[C@H]2[C@H]1CC/C(COC(=O)C(=O)c1c[nH]c3ccc(Cl)cc13)=C\CC[C@@]1(C)O[C@@H]21,-93.1% (active)
14,N#Cc1c(-c2ccc(Br)cc2)nc2c(N=Nc3ccc(S(N)(=O)=O)cc3)c(N)nn2c1N,41.3%
15,CCN(CC)CCN1C(=O)c2c(c3c4ccccc4[nH]c3c3ccc4ccccc4c23)C1=O,-89.3% (active)
16,O=C(/C=C/c1ccccc1)N(C1CCCCC1)C1CCCCC1,84.3%
17,CC1(C)CC[C@]2(CO)CC[C@]3(C)[C@](O)([C@H](O)C[C@@H]4[C@@]5(C)CCCNC(C)(C)[C@@H]5CC[C@]43C)[C@@H]2C1,79.6%
18,Nc1nc(N(Cc2ccccc2)c2ccccc2)c2cn[nH]c2n1,42.6%
19,CN1CC(c2ccc(Br)cc2)C(C(=O)c2ccc(Br)cc2)C12C(=O)Nc1ccccc12 (centres undefined),82.3%
20,Nc1nc(C(=O)N/N=C/c2ccc(F)cc2)nn1-c1ccc(S(N)(=O)=O)cc1,98.4%
21,COc1ccc(-c2nc(SCC(=O)Nc3nc4ccc(C)cc4s3)[nH]c(=O)c2C#N)cc1OC,104%
22,CNC(=O)NCC1OC(n2cnc3c(NC(=O)Nc4ccccc4)ncnc32)C2OC(=O)CC12 (centres undefined),96.2%
23,COc1ccc(NC(=O)c2ccc(Nc3ncnc4c3cnn4-c3cccc(F)c3)cc2)cc1,103%
24,CC(C)NS(=O)(=O)/N=C1\NC(=O)NC1=C(Cl)Cl,90.6%
25,Cc1ccc2cnc(N)c(C#Cc3cc(C(=O)Nc4ccc(CN5CCN(C)CC5)c(C(F)(F)F)c4)cnc3C)c2c1,-80.7% (active)
26,Cc1nn(-c2ccc([N+](=O)[O-])cc2)c2ncnc(N/N=C/c3ccccc3O)c12,11.4%
27,CC(C)(C)OC(=O)CN1CCc2c(sc3ncnc(N4CCN(c5ccc(F)cc5)CC4)c23)C1,85.5%
28,COC(=O)[C@@]1(C)CC[C@]2(C)CC[C@]3(C)C4=CC=C5C(=CC(=O)C(O)=C5C)[C@]4(C)[C@@H](O)C[C@@]3(C)[C@@H]2C1,-10.1% (active)
